The values below come from PubChem BioAssay (NCATS).

“And” between values parts separate entries of the source, which are not always exact repeats. Identical values can stand only once. Records with an inconclusive call do not appear. The source made the active and inactive calls. Unless noted, calls come from the whole dose curve; as a rule, active = well fitted curve in the direction sought with a large enough effect; inconclusive = small, poorly fitted or top-dose-only effect, or another doubt; inactive = no such curve, though single readings can be large; an effect the other way counts as inactive or inconclusive.

Assay [1] in a line: qHTS Assay for Identification of Small Molecule Agonists for NFkB Signaling Pathway. (AID 624478).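 Note: compounds tested together with TNF alpha at its EC50 of 10 pM; 0% is about no effect.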 In outline: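 Activators were sought in reporter cells stimulated at the TNF alpha EC50 (10 pM final). Compound and cytokine were co-incubated 5 hours at 37 C before beta-lactamase substrate detection by dual-emission fluorescence.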
Assay [2] in a line: Cell Proliferation Assay against the TMD8 Cell Line (AID 651645).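 Note: cells exposed to compound for 48 h before reading.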 The following applies: TMD8 DLBCL cell line proliferation/viability; at 46.1 µM (top of the series) unless noted. In outline: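 Cell viability of the ABC DLBCL line TMD8 is measured by CellTiter-Glo luminescence following a 48-hour incubation with compound. Percent activity uses DMSO as 100% and 9.2 uM bortezomib (final) as 0%.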

Assay [3] in a line: Cell Proliferation Assay against the HBL1 Cell Line (AID 651646).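 Note: cells exposed to compound for 48 h before reading.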 The following applies: HBL1 DLBCL cells; at 46.1 µM (top of the series) unless noted. The essentials:
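HBL1, 500 cells/well, RPMI no phenol red + 5% FBS; cpd pinned, 48 h 37C/5% CO2; CellTiter-Glo, 15 min RT, luminescence. % activity: DMSO = 100%, bortezomib 9.2 uM final = 0%.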

A short description of assay [4]: Cell Proliferation Assay against the TMD8 Cell Line (Caspase readout at 16 hrs) (AID 651712). In outline: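 Caspase-Glo luminescence after 16 h compound exposure of TMD8 cells, 37 °C, 5% CO2. Medium: RPMI without phenol red, 5% FBS. Normalisation: DMSO = 0%, bortezomib 9.2 uM final = 100%.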
Assay [5] can be described thus: qHTS of Trypanosoma Brucei Inhibitors: LOPAC Validation (AID 624147). Note: 0% is about no effect. The essentials: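 Luminescence from Kinase-Glo Plus, added after a 45-minute room-temperature reaction, served as the end-point read-out. The enzyme and substrate were preincubated with compound before ADP (130 uM final) initiated turnover. Concentration-effect curves came from normalized qHTS data.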
On the technique in general: Quantitative high-throughput screening tests each substance at several concentrations.

A short description of assay [6]: qHTS of Nrf2 Activators: LOPAC Validation (AID 624149). Note: 0% is about no effect. The essentials:
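Cells (AREc32_Fluc) are plated at 1000 per well in OPTI-MEM containing 5% FBS and left overnight. Compounds are pinned in and incubated 24 hr at 37 deg C, and firefly luciferase is detected with Steady-Glo.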

A short description of assay [7]: qHTS assay for small molecule agonists of the antioxidant response element (ARE) signaling pathway (AID 651741; active = well fitted activation curve with a large enough effect in the signal ratio; the % refers to the signal ratio; note: potency is the fitted concentration of half-maximal effect). In outline: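 Stably integrated ARE-beta-lactamase reporter HepG2 cells; 16 h compound incubation, 37 C; LiveBLAzer FRET substrate 2 h at room temperature; fluorescence intensity.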
Assay [8] can be described thus: qHTS assay for small molecule activators of the p53 signaling pathway (AID 651743; active = well fitted activation curve with a large enough effect in the signal ratio, not every such curve was filed as active; the % refers to the signal ratio; note: % of control where 0% means no effect). Conditions: HCT-116 p53RE-bla, beta-lactamase FRET ratio, 16 h; activation: stronger effect = higher value. The essentials:
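Following 16 hours of compound exposure at 37 C, HCT-116 cells bearing the p53RE-bla reporter were loaded with LiveBLAzer B/G FRET substrate for 2 hours at room temperature and fluorescence intensity was recorded.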

A short description of assay [9]: qHTS assay for environmental chemicals that activate the Aryl hydrocarbon Receptor (AhR) signaling pathway (AID 651777). For activation: % of control where 0% means no effect. Note: nearly all actives have a fitted effect of over 15% in size. Note: potency is the fitted concentration of half-maximal effect. The following applies: 1A2-DRE human hepatoma cells, luciferase, 24 h; activation: stronger effect = higher value. The essentials:
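Luminescence read-out: One-Glo added for 30 min at RT after 24 hr compound treatment (37 C, 5% CO2) of human hepatoma cells expressing a DRE/CYP1A2 promoter–luciferase reporter; increased signal indicates AhR activation.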

Assay [10] concerns the target Glucagon-like peptide 1 receptor (Homo sapiens) (UniProt P43220). The assay is described as follows: qHTS of GLP-1 Receptor Agonists: LOPAC Validation (AID 624148).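 Note: 0% is about no effect; higher luminescence signal means agonism.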 The essentials:
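HEK293 cells stably co-expressing GLP-1R and a cAMP-responsive luciferase reporter, plated 12 hours before compound, then incubated 4-6 hr at 37 deg C. Luminescence read 12 min after detection reagent.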

Assay [11] in a line: HTS Assay for Allosteric Antagonists of the Human D2 Dopamine Receptor: Hit Validation in HTRF (AID 624455).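 Note: stable D1 dopamine receptor cell line scored for blocking the D1 response; % is set by controls: 0 for no effect and ±100 for the full control effect.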 In outline:
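Inhibition of the D1-mediated response is measured by HTRF in cells that stably express the D1 dopamine receptor. Compounds reaching this step are hits from calcium-flux antagonism testing at EC80 dopamine in inducible Hek293 Trex D2 cells.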
In general terms: In TR-FRET formats the signal depends on donor and acceptor labels being close together.

Assay [12] is described as follows: qHTS assay for small molecule activators of the nuclear factor-kappa B (NF-kB) signaling pathway (AID 651749; active = well fitted activation curve with a large enough effect in the signal ratio; the % refers to the signal ratio; note: % of control where 0% means no effect). The following applies: NF-kB-bla ME-180 cells, beta-lactamase FRET ratio, 16 h; stronger effect = higher value. The essentials: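 In this qHTS format, compounds acting as activators increase NF-kB-driven beta-lactamase in ME-180 cells, measured as disrupted FRET after 16 hr exposure at 37C and 5% CO2.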

Assay [13] concerns the target Tumor necrosis factor (Homo sapiens) (UniProt P01375). The assay is described as follows: qHTS assay to identify small molecules that stimulate Tumor Necrosis Factor-alpha (TNF-alpha) secretion (AID 651757; active = well fitted curve in the direction sought with a large enough effect in the signal ratio; the % refers to the signal ratio; note: 0% is about no effect). The essentials: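 Human monocytic THP-1 cells are plated, treated with compound and held at 37 C for 17 hrs. Labeled anti-TNF-alpha antibody mixture is then added; after 3 hr at room temperature, TR-FRET signal reports secreted TNF-alpha.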

The nature of assay [14]: Cytotoxicity counterscreen for NFkB agonists and antagonists (AID 624476; note: % is set by controls: 0 for no effect and ±100 for the full control effect). (The purpose of a counterscreen is to sort out artefacts and off-target activity.)
Assay [15] is described as follows: qHTS Assay for Identification of Small Molecule Antagonists for NFkB Signaling Pathway. (AID 624479; calls by dose curve; note: potency is the fitted concentration of half-maximal effect).
Assay [16] is described as follows: Cell Proliferation Assay against the TMD8 Cell Line (Caspase readout at 8 hrs) (AID 651713).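 Note: 0% = DMSO and 100% = 9.2 µM bortezomib caspase signal.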 In outline: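 Caspase 3/7 activation in ABC DLBCL TMD8 cells is measured by luminescence after an 8 h compound exposure at 37C. Relative light units are scaled between DMSO (0%) and 9.2 uM final bortezomib (100%).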

Tumor necrosis factor (Homo sapiens), sequence (P01375 whole entry, looked up): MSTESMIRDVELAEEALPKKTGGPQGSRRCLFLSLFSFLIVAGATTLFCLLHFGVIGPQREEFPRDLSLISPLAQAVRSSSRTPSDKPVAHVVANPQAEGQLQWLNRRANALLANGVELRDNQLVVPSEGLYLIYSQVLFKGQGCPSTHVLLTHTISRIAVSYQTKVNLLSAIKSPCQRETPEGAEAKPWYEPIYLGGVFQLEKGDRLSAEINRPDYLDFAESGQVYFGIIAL
Glucagon-like peptide 1 receptor (Homo sapiens), sequence (P43220 whole entry, looked up): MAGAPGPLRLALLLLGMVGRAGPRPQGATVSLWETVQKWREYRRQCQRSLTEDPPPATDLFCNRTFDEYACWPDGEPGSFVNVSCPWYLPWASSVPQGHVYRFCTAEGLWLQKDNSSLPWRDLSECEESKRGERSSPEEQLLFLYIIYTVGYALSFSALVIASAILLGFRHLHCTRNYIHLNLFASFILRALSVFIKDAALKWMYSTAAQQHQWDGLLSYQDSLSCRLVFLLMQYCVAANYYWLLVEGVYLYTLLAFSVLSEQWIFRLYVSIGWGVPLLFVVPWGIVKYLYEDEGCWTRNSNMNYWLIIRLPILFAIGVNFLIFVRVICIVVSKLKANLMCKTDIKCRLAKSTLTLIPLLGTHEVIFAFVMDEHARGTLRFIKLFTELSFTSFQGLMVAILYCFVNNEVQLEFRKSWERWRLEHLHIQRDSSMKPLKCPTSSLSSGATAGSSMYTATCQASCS

As for `COc1cc(Nc2c(C#N)cnc3cc(OCCCN4CCN(C)CC4)c(OC)cc23)c(Cl)cc1Cl`, the call in assay [1] was inactive. In addition, in assay [2], the viability (% of control) came out at 4.66%. The viability, percent of control in [3] came out at 5.95%. Further, the Potency entry in assay [4] was “inactive”.
In the case of `CNC[C@H](O)c1ccc(O)c(O)c1`, the Potency result in assay [5] was “inactive”. The call in assay [6] was inactive. Further, the Potency in assay [7] is 48.6 µM (active). Moreover, the activation in [8] is 1.2% (inactive); in assay [9] it was -0.576% (inactive).
Take `Cc1cc(O)c2c(c1)C(=O)c1cc(O)cc(O)c1C2=O`: the result in [10], in assay [6] and in assay [11] was inactive. The activation in assay [12] was 0.85% (inactive) and -1.63% (inactive). Also, the Potency in [9] is 44.7 µM (active).
As for `CCCCC(CC)COC(=O)C(C#N)=C(c1ccccc1)c1ccccc1` (centres undefined), the values for the activation in assay [8], in assay [12] and in assay [9] were -3.23% (inactive), 0.0169% (inactive) and 0.749% (inactive), respectively. In [13], the Potency result is “inactive”.
Turning to `N[C@@H](Cc1cc(I)c(Oc2cc(I)c(O)c(I)c2)c(I)c1)C(=O)O`, the Potency was 54.5 µM (active) in assay [7] and 44.7 µM (active) in assay [9]. Moreover, in [12], the activation was 8.63% (inactive).
For `CCOC(=O)C1=C(O)C(=O)N(Cc2ccccc2)C1`, the Potency entry in assay [14], in assay [15], in [4] and in assay [16] was “inactive” in each case. The result in assay [1] was inactive. Moreover, in assay [2], the viability (% of control) was determined as 104%. In assay [3], the viability, percent of control was found to be 107%.
With `Cc1ccc(Nc2nccc(N(C)c3ccc4c(C)n(C)nc4c3)n2)cc1S(N)(=O)=O`, the Potency entry in assay [14] and in [16] was “inactive” in each case. Further, the compound was called inactive in [1]. In addition, the Potency in assay [15] was 16.8 µM (active). The viability (% of control) in assay [2] is 13.2%. In [3], the viability, percent of control stood at 35.9%.
